Results on 35 molecules are retold here after PubChem BioAssay (EPA / NIEHS).

The structures appear in SMILES notation. Several values for one entry are separate records, joined by “and”; a condition that tells them apart may be missing. Equal values may be shown once. Results filed as inconclusive are left out. Activity calls are given as the source filed them. How the source made its calls: active means hit-call score of the fitted dose curve at least 0.9, where 1 is the maximum; inconclusive means response in the unintended direction; inactive means score below 0.9.

The first experiment in a line: ATG_XTT_Cytotoxicity: Cytotoxicity Assessment in the Attagene TRANS-FACTORIAL HepG2 Assay (AID 2283584).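 On AC50: XTT signal for cell number as viability in transfected HepG2 cells; cells exposed to compound for 24 h before reading; active means loss of viability signal versus DMSO baseline.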 An outline of the steps: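 Transfect HepG2 with GAL4-UAS reporter units, dose compound, incubate 24 h, then measure viable cell number by XTT. Fit concentration response against DMSO baseline.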
Turning to `C#C[C@]1(O)CC[C@H]2[C@@H]3CCC4=CC(=O)CC[C@]4(C)[C@H]3CC[C@@]21C`, the molecule was classed as inactive.

Turning to `O=c1[nH]c(=O)n(Cl)c(=O)n1Cl`, the molecule was called inactive.

Take `CCCCS(=O)(=O)Cl`: the call was inactive.

Consider `C[As+](C)(C)CC(=O)[O-]`, for which the molecule was called inactive.

Consider `c1cc[c]([Sb]([c]2ccccc2)[c]2ccccc2)cc1`, for which the call was inactive.

For the molecule `C[C@H]1C(=O)O[C@@H]2CCN3CC=C(COC(=O)[C@](C)(O)[C@]1(C)O)[C@H]23`, the outcome was inactive.

As to `Cc1ccc(CCl)cc1`, the molecule was called inactive.

Turning to `Cc1ccc2nc3sc(=O)sc3nc2c1`, the result was inactive.

For `ClCCN1CCOCC1`, the result was inactive.

Regarding `C=C(C)C(=O)OCCCCOC(=O)C(=C)C`, the molecule was called inactive.

As for `C[C@@H]1O[C@@H](O[C@H]2C[C@@H](O)[C@]3(CO)[C@H]4[C@H](O)C[C@]5(C)[C@@H](C6=CC(=O)OC6)CC[C@]5(O)[C@@H]4CC[C@]3(O)C2)[C@H](O)[C@H](O)[C@H]1O`, the molecule was called inactive.

For `C#CCOC(=O)/C=C(C)/C=C/CC(C)CCCC(C)C` (stereo not given), the molecule was called inactive.

For `O=C1c2ccccc2C(=O)C1C(=O)C(c1ccccc1)c1ccc(Cl)cc1` (stereo not given), the result was inactive.

As to `c1ccc2sc(SNC3CCCCC3)nc2c1`, the call was inactive.

Usually AC50 stands for the concentration giving half of the maximal activity seen. For the molecule `[Cl][Sn]([c]1ccccc1)([c]1ccccc1)[c]1ccccc1`, the AC50 is 1.73 µM (active) and 986 nM (active).

Regarding `O=C(CCl)NCO`, the outcome was inactive.

Consider `CCCCCCCCCCCCOS(=O)(=O)O`, for which the result was inactive.

As for `Oc1c(Br)cc(Br)cc1Br`, the molecule was classed as inactive.

With `CCN(N=O)C(N)=O`, the molecule was classed as inactive.

`O=CCCl`: the result was inactive.

As to `CC(C)(c1ccc(O)c(-c2ccccc2)c1)c1ccc(O)c(-c2ccccc2)c1`, the AC50 is 22.2 µM (active).

Turning to `C1CCC(C2CCCCC2)CC1`, the result was inactive.

In the case of `CCOP(=S)(OCC)Oc1ccc(Cl)cc1Cl`, the molecule was classed as inactive.

Consider `O=S(=O)(C(Cl)(Cl)Cl)C(Cl)(Cl)Cl`, for which the AC50 is 36.7 µM (active).

Regarding `Cc1cc(Cl)ccc1N`, the molecule was classed as inactive.

Take `CC1(C)COP(Oc2ccccc2)OC1`: the call was inactive.

Consider `NC(=O)c1ccc(N)nc1`, for which the outcome was inactive.

For `Oc1ccc(Cc2ccc(O)cc2)cc1`, the call was inactive.

Consider `CC(=O)CN(CC(C)=O)N=O`, for which the molecule was called inactive.

For `CCCCCCCCBr`, the molecule was classed as inactive.

Turning to `Cc1ccc(OP(=O)(Oc2ccc(C)cc2C)Oc2ccc(C)cc2C)c(C)c1`, the molecule was called inactive.

Turning to `Oc1cccc(-c2ccccc2)c1`, the result was inactive.

With `C1CN2CCN1CC2`, the molecule was called inactive.

Take `Nc1cccnc1`: the molecule was called inactive.

`O=[N+]([O-])c1ccc(Nc2ccccc2)cc1`: the molecule was called inactive.

The next experiment can be described thus: TOX21_p53_BLA_p2_viability: Viability Assessment in the Tox21 HCT-116 p53 Agonism Beta-lactamase Assay, Phase 2 (AID 2283591).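 Further: compound exposure lasted 16 h at 37 °C; actives lower the ATP signal meaning cytotoxicity.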 Summed up: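 HCT-116 p53-bla cells (4000/well) rested 5 h at 37C, then received compounds in DMSO (217-fold dilution) for 16 h at 37C, 5% CO2. After the CCF4 read, CellTiter-Glo was added; ATP luminescence was read after 30 min at room temperature.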
With `O=C1c2ccccc2C(=O)C1C(=O)C(c1ccccc1)c1ccc(Cl)cc1` (stereo not given), the AC50 is 29.4 µM (active).

As for `O=C(CCl)NCO`, the molecule was called inactive.

Take `CCN(N=O)C(N)=O`: the molecule was called inactive.

Consider `CCOP(=S)(OCC)Oc1ccc(Cl)cc1Cl`, for which the call was inactive.

As to `O=[N+]([O-])c1ccc(Nc2ccccc2)cc1`, the AC50 was 32.5 µM (active).
